From PubChem BioAssay (Tox21)
Records with an inconclusive call do not appear. Active and inactive are the calls of the source. Unless noted, calls come from the whole dose curve; as a rule, active = well fitted curve in the direction sought with a large enough effect in the repeat runs; inconclusive = weak or mixed curves; inactive = no such curve, though single readings can be large; an effect the other way counts as inactive or inconclusive.

Key:
[1] = qHTS assay to identify small molecule antagonists of the estrogen receptor alpha (ER-alpha) signaling pathway using the BG1 cell line in the presence of 0.1 nM 17-beta-estradiol - cell viability counter screen (AID 1259241); note: nearly all actives have a fitted effect of over 40% in size
Method in brief: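 VM7Luc4E2 cells (endogenous ER-alpha, 4×ERE-luciferase), hormone-starved 5 days in charcoal-stripped FBS, were treated with compounds plus 0.1 nM 17beta-estradiol for 22 hr at 37C; viability read in same wells as CellTiter-Fluor live-cell protease fluorescence.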

[2] = qHTS assay to identify small molecule antagonists of the androgen receptor (AR) signaling pathway using the MDA cell line in the presence of 0.5 nM R1881 - cell viability counter screen (AID 1259242); note: nearly all actives have a fitted effect of over 45% in size
Method in brief: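 MDA-kb2 cells (MMTV-luciferase, AR/GR responsive) were treated with compounds plus 0.5 nM R1881 (final) for 16 hr at 37C, 0% CO2. Viability was then read in the same wells as live-cell protease fluorescence (CellTiter-Fluor, 30 min).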

[3] = biological target: Estrogen receptor (Homo sapiens) (UniProt P03372); experiment: qHTS assay to identify small molecule antagonists of the estrogen receptor alpha (ER-alpha) signaling pathway using the BG1 cell line in the presence of 0.1 nM 17-beta-estradiol (AID 1259244); note: nearly all actives have a fitted effect of over 50% in size
Method in brief: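 VM7Luc4E2 cells (endogenous full-length ER-alpha, 4×ERE-luciferase), kept 5 days in phenol red-free, charcoal-stripped FBS medium; 4,000 cells/well. Compounds added with 0.1 nM (final) 17beta-estradiol, 22 hr at 37C; luminescence read with ONE-Glo after 30 min.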

[4] = qHTS assay to identify small molecule phospholipidosis (PLD) inducers (AID 1259344; active = well fitted curve in the direction sought with a large enough effect; an effect the other way counts as inactive or inconclusive)
Method in brief: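 HepG2 cells grown on collagen I take up LipidTOX Red while exposed to compound for 24 h; after fixation they are imaged at 20x and pit metrics are extracted.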

[5] = qHTS assay to identify small molecule HDAC inhibitors (AID 1259364); note: top concentration of the series differs between compounds; nearly all actives have a fitted effect of over 45% in size
Method in brief: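 Wild-type HCT-116 cells, plated overnight at 37 C, exposed to compounds 2 hr at 37 C; luminogenic HDAC-Glo substrate then added 30 min at room temperature. Luminescence reports relative endogenous class I/II HDAC activity.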

[6] = qHTS assay to identify small molecule HDAC inhibitors - cell viability counter screen (AID 1259365); note: series mostly up to about 92 µM; nearly all actives have a fitted effect of over 50% in size
Method in brief: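 Wild-type HCT-116 cells were seeded at 1,500 per well, incubated overnight at 37 C, then exposed to compounds in DMSO for 2hr. Viability was read by CellTiter-Glo luminescence after 30min at room temperature.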

[7] = qHTS assay to identify small molecule agonists of the sonic hedgehog signaling (Shh) pathway - cell viability counter screen (AID 1259366); note: nearly all actives have a fitted effect of over 50% in size
Method in brief: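 NIH/3T3-derived 3T3 Gli1-Luc cells (stable Gli1-responsive firefly luciferase reporter) were seeded, rested 4 hr at 37 C/5% CO2, then exposed to compounds in DMSO for 24 hr; viability was read by CellTiter-Fluor fluorescence in the same wells.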

[8] = qHTS assay to identify small molecule antagonists of the sonic hedgehog signaling (Shh) pathway - cell viability counter screen (AID 1259367); note: nearly all actives have a fitted effect of over 55% in size
Method in brief: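 After a 4 hr settling period, 3T3 Gli1-Luc cells were treated with DMSO-dissolved chemicals and conditioned medium, kept 24 hr at 37C in 5% CO2, and assayed for viability by CellTiter-Fluor fluorescence following 1 hr reagent incubation.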

[9] = qHTS assay to identify small molecule antagonists of the sonic hedgehog signaling (Shh) pathway (AID 1259369; calls by dose curve; note: nearly all actives have a fitted effect of over 45% in size)
Method in brief: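 NIH/3T3-derived Gli1-Luc reporter cells plated 4 h, dosed with compound, then stimulated with conditioned medium for 24 h at 37 C. Firefly luciferase luminescence read after 30 min with detection reagent at room temperature.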

[10] = biological target: Estrogen receptor beta (Homo sapiens) (UniProt Q92731); experiment: qHTS assay to identify small molecule agonists of the estrogen receptor beta (ER-beta) signaling pathway (AID 1259377; active = well fitted activation curve with a large enough effect in the signal ratio in the repeat runs, not every such curve was filed as active; the % refers to the signal ratio)
Method in brief: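 ER-beta-UAS-bla HEK293T (GripTite) cells carrying a UAS-driven beta-lactamase reporter, in medium with 2% charcoal-stripped FBS, were exposed to compounds for 16 hr at 37C; LiveBLAzer B/G FRET substrate was then added and fluorescence read after 2 hours at room temperature.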

[11] = biological target: Estrogen receptor beta (Homo sapiens) (UniProt Q92731); experiment: qHTS assay to identify small molecule antagonists of the estrogen receptor beta (ER-beta) signaling pathway (AID 1259378; active = well fitted inhibition curve with a large enough effect in the signal ratio in the repeat runs, not every such curve was filed as active; the % refers to the signal ratio)
Method in brief: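 ER-beta-UAS-bla HEK293T (GripTite) cells in 2% charcoal-stripped FBS medium were preincubated 6 hr at 37C, dosed with compound, then stimulated with 1 nM E2 (final) for 16 hr; beta-lactamase reporter read by B/G FRET fluorescence after 2 hr substrate loading.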

[12] = qHTS assay to identify small molecule agonists of the androgen receptor (AR) signaling pathway in the presence of an antagonist - cell viability counter screen (AID 1259379);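 note: MDA-kb2 human breast cancer cells carrying an MMTV luciferase reporter; series mostly up to about 92 µM; nearly all actives have a fitted effect of over 25% in size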
Method in brief: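 MDA-kb2 cells (MMTV-luciferase, AR/GR), 3,000/well, 5 h attachment, then 3.0 µM nilutamide (final) and compounds at 15 concentrations. Viability by CellTiter-Fluor fluorescence after 16 h at 37 °C, 0% CO2, in the reporter wells.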

[13] = qHTS assay to identify small molecule antagonists of the estrogen receptor beta (ER-beta) signaling pathway - cell viability counter screen (AID 1259382); note: series mostly up to about 92 µM; nearly all actives have a fitted effect of over 55% in size
Method in brief: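 ER-beta-UAS-bla HEK293T cells in 2% charcoal-stripped FBS medium, treated with compound plus 1 nM 17-beta-estradiol for 16 h at 37C. Viability read by CellTiter-Glo luminescence after 30 min at room temperature in the same wells.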

[14] = biological target: Estrogen receptor (Homo sapiens) (UniProt P03372); experiment: qHTS assay to identify small molecule agonists of the estrogen receptor alpha (ER-alpha) signaling pathway in the presence of an antagonist (AID 1259383; calls by dose curve; note: top concentration of the series differs between compounds; nearly all actives have a fitted effect of over 15% in size)
Method in brief: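 VM7Luc4E2 cells express endogenous full-length ER-alpha with an ERE-luciferase reporter and were hormone-deprived for 5 days. Compounds at 15 concentrations were added with 10.0nM ICI-182,780 for 22hr at 37C. Luminescence was read with ONE-Glo.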

[15] = qHTS assay to identify small molecule agonists or antagonists of the thyroid stimulating hormone receptor (TSHR) signaling pathway - wild type cell line counter screen (AID 1259384; calls by dose curve)
Method in brief: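 Wild-type HEK293 cells were plated 18 h at 37 C/5% CO2, pin-dosed with compound plus Ro20-1724 medium, held 30 min at room temperature, then given cAMP-d2 and anti-cAMP-cryptate; fluorescence was read after 1 h. Fifteen concentrations, triplicate.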

[16] = biological target: Thyrotropin receptor (Homo sapiens) (UniProt P16473); experiment: qHTS assay to identify small molecule antagonists of the thyroid stimulating hormone receptor (TSHR) signaling pathway (AID 1259385; calls by dose curve; note: nearly all actives have a fitted effect of over 20% in size)
Method in brief: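 TSHR-HEK293 cells were plated and held 18 h at 37C/5% CO2, then given compound plus Ro20-1724 and stimulated with TSH at 1.5 ng/mL final. After 30 min at room temperature, cAMP was detected with cAMP-d2/anti-cAMP-cryptate (1 h) by fluorescence.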

[17] = qHTS assay to identify small molecule agonists of the sonic hedgehog signaling (Shh) pathway (AID 1259368; calls by dose curve; note: series mostly up to about 92 µM; nearly all actives have a fitted effect of over 15% in size)
Method in brief: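 NIH/3T3-derived 3T3Gli1-Luc cells with stably integrated Gli1-driven firefly luciferase, 2,000 cells/well, compounds added after 4 hr. Incubated 24 hr at 37C, 5% CO2; luminescence read after 30 min with luciferase reagent at room temperature.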

[18] = qHTS assay to identify small molecule agonists of the estrogen receptor beta (ER-beta) signaling pathway - cell viability counter screen (AID 1259380); note: nearly all actives have a fitted effect of over 30% in size
Method in brief: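 ER-beta-UAS-bla HEK293T cells in medium with 2% charcoal-stripped FBS, pre-incubated 6 hr, then treated 16 hr at 37C. Cytotoxicity read in the same wells by CellTiter-Glo luminescence after 30 min at room temperature.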

Measured: Potency

Chain of Estrogen receptor beta (Homo sapiens) (Q92731 whole entry, looked up): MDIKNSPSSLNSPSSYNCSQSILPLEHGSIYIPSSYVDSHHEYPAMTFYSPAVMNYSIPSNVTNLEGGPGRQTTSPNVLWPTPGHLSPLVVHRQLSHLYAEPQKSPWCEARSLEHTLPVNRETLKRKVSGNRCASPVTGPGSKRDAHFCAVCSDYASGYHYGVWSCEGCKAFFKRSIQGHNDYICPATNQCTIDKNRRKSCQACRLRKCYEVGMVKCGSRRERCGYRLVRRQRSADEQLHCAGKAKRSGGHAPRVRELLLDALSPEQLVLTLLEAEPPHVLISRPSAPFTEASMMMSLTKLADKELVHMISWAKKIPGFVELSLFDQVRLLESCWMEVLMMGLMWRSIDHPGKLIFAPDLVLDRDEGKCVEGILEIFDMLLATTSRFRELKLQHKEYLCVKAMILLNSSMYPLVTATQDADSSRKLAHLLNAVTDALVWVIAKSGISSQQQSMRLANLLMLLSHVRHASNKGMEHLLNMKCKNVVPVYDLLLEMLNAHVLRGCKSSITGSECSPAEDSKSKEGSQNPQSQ
Chain of Thyrotropin receptor (Homo sapiens) (P16473 whole entry, looked up): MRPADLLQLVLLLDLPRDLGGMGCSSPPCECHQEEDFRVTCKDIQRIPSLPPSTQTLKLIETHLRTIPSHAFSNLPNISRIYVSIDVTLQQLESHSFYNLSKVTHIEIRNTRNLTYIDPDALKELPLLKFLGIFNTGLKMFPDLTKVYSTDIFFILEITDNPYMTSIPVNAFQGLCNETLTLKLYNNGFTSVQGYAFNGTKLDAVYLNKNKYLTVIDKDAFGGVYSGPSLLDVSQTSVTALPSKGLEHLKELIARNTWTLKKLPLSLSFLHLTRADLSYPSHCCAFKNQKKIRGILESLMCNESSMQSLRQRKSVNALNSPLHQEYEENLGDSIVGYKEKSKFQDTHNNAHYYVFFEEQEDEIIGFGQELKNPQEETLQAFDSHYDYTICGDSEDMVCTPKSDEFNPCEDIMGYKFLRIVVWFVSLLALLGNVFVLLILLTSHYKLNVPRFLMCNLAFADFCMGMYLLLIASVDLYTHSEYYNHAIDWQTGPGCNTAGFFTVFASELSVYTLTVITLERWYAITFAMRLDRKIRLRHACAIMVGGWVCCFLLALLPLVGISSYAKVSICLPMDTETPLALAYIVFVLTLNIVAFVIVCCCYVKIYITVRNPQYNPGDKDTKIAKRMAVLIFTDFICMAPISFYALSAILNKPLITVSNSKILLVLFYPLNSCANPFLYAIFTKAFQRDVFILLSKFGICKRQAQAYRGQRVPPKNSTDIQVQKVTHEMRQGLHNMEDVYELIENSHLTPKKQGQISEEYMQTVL
Chain of Estrogen receptor (Homo sapiens) (P03372 whole entry, looked up): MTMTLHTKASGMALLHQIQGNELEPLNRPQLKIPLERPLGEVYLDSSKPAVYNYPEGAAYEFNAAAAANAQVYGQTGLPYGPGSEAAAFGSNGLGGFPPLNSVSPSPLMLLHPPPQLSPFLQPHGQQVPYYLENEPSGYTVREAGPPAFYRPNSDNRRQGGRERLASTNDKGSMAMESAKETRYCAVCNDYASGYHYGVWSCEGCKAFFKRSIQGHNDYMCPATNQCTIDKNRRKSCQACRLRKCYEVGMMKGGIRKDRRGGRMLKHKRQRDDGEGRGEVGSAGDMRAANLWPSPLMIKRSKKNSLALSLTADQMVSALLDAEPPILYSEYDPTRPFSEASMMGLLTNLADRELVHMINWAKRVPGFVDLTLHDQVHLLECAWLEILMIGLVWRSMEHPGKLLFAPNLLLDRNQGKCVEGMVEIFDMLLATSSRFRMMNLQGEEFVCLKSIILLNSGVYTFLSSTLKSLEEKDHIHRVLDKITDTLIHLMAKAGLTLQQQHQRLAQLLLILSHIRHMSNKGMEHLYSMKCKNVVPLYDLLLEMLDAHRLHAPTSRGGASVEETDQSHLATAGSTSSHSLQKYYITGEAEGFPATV

Clc1cccc(N2CCNCC2)c1
not listed: [17] | [18]
inactive: all other assays above

O=C1CN=C(c2ccccc2)c2cc([N+](=O)[O-])ccc2N1
not listed: [14]
inactive: all other assays above

CCC1(c2ccccc2)C(=O)NC(=O)NC1=O
not listed: [7] | [14]
inactive: all other assays above

COc1cc2c(cc1OC)[C@@]13CCN4CC5=CCO[C@H]6CC(=O)N2[C@H]1[C@H]6[C@H]5C[C@H]43
not listed: [7] | [8] | [9] | [10] | [11] | [18]
inactive: all other assays above

C=C(C)[C@@H]1CC=C(C=O)CC1
not listed: [4] | [9] | [10] | [11] | [13]
inactive: all other assays above

CC(C)CP(=S)(S)CC(C)C
not listed: [4] | [9] | [10] | [11] | [13] | [18]
inactive: all other assays above

COc1cc(C[C@@H](C)N)c(OC)cc1C
not listed: [4] | [17]
inactive: all other assays above

CC(=O)CCc1ccc2c(c1)OCO2
not listed: [4] | [10] | [11]
inactive: all other assays above

CC1(C)CON(Cc2ccccc2Cl)C1=O
not listed: [4] | [9] | [13] | [14]
inactive: all other assays above
